gsp ag = gsp mutant agonism; actives 0.13% (n = 340,000); Potency, µM (titrated, usually from 76.9 µM), most hits filed as activators; AID 624287; gsp mutant cells, cAMP HTRF, 30 min; active = well fitted activation curve with a large enough effect; inconclusive = small, poorly fitted or top-dose-only effect, or another doubt; inactive = no such curve, though single readings can be large or run the other way; cell line not stated here;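 also: phosphodiesterase inhibitor Ro 20-1724 added with compounds to block cAMP breakdown; nearly all actives have a fitted effect of over 60% in size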
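Cells stably selected in G418 were plated at 2000/well, grown 16-24 hr, then given compounds in DMSO with the PDE inhibitor […] (300 uM solution added) for 30 min at 37C; cAMP was read by HTRF.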
RXFP1 agonist = activates the human relaxin receptor RXFP1; Q9HBX9; HEK293T-RXFP1 cAMP TR-FRET, 30 min; response scale: percent of porcine relaxin response, buffer zero; Potency, µM (highest dose often 57.5 µM), most hits filed as activators; actives 0.3% (n = 370,000); active = well fitted activation curve with a large enough effect; inconclusive = small, poorly fitted or top-dose-only effect; also: nearly all actives have a fitted effect of over 60% in size
Target sequence (Q9HBX9 whole entry, looked up): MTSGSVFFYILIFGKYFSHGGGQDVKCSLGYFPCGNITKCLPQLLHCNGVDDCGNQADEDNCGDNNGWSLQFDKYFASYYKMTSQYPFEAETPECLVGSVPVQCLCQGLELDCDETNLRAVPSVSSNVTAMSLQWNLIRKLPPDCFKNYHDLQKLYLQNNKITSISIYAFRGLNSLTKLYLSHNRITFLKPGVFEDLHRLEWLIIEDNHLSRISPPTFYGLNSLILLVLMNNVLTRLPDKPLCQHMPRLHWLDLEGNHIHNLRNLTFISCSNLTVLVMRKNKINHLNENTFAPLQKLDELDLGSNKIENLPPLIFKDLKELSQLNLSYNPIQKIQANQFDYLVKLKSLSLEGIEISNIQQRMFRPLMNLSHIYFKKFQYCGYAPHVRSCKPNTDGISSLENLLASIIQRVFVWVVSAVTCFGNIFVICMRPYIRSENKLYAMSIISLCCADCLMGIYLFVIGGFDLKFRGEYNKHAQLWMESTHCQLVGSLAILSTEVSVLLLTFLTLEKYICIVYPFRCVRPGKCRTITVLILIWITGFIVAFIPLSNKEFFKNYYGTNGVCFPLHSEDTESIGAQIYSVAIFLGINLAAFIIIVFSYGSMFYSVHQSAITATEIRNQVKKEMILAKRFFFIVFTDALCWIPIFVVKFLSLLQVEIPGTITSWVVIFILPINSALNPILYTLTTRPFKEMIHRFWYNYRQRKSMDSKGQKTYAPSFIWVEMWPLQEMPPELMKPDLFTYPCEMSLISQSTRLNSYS
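Agonist response is measured as cAMP accumulation in an RXFP1-transfected HEK293T line under PDE4 inhibition. Values are scaled between buffer-only and 29 nM porcine relaxin, and EC50s come from standard Hill equation fits.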
FBPA coupling cs = inhibits coupling enzyme system, counter-screen for aldolase hits; coupling enzyme system counterscreen, AmpLite Red fluorescence; activity change, negative = inhibition, % at 58.2 µM, hits read low; actives 0.67% (n = 290,000); AID 2472; in the data active = activity change below about -30%
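First, compound is pin-transferred into glyceraldehyde-3-phosphate coupling-enzyme reagent at 57.5 uM final and held 10 min at RT. Next, substrate, coupling system and AmpLite Red are added. After 20 min RT, fluorescence (525/598 nm) is read.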
RXFP1 antag = blocks the human relaxin receptor RXFP1; Q9HBX9; HEK293-RXFP1, relaxin-stimulated cAMP HTRF, 30 min; hits give low values; activity change, negative = inhibition, % at 57.5 µM; actives 0.59% (n = 350,000); AID 1259400;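 active = activity change of -60% or lower, but not beyond a set lower limit; inconclusive = change between -60% and -40%, or beyond the set limit; inactive = change above -40%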
Giardia killer = Giardia lamblia killing; Giardia lamblia trophozoite viability; activity change, % at 7.66 µM, hits read low; actives 0.15% (n = 340,000); in the data active = activity change below about -80%; inconclusive = between about -30% and that limit;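 also: parasites exposed to compound for two days anaerobically before the ATP read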
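Trophozoite viability was measured as ATP-dependent luminescence, read 15-30 min after reagent addition. Before that, parasites at 100 cells/well were exposed to compounds for 48 h, anaerobically, at 37 deg C.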
gsp antag = gsp mutant antagonism; Potency, µM (series often up to 76.9 µM), actives largely listed as inhibitors; actives 0.4% (n = 340,000); AID 624288; gsp-mutant cells, cAMP HTRF, 30 min; calls by dose curve; cell line not stated here;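 also: intracellular cAMP measured with PDE inhibitor Ro 20-1724 present during compound exposure; nearly all actives have a fitted effect of over 65% in size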
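Cells in G418 medium, seeded 16-24 h, 37C; buffer exchange to DPBS + 1 mM CaCl2, 0.5 mM MgCl2, 0.05% BSA; cpds in DMSO + […] (300 uM stock), 30 min 37C; HTRF cAMP detection.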
Each line names hits and unclear results; the compound was inactive in the other large screens. Shown are actives, neighbours in structure and some others; about 1.6% of the full set was active somewhere.

CC(Oc1ccccc1F)C(=O)N1CCC(c2nc3ccccc3o2)CC1 (stereo not given)	none (no result: gsp ag, FBPA coupling cs, Giardia killer, gsp antag)
CC1CCN(C(=O)c2ccc([N+](=O)[O-])o2)CC1	Giardia killer inconclusive
Cc1cc(C)c(S(=O)(=O)/N=C2/C=C(Sc3ncn[nH]3)C(=O)c3ccccc32)cc1C	FBPA coupling cs -96, RXFP1 antag inconclusive, gsp antag inconclusive
O=[N+]([O-])c1cnc(Sc2ccncn2)s1	none
CC1CCc2c(nc3nc[nH]n3c2=O)C1 (stereo not given)	none
COc1ccc(S(=O)(=O)N2Cc3ccccc3CC2C(=O)Nc2nccs2)cc1 (stereo not given)	gsp ag inconclusive
Cc1cc(C)nc(SCC(=O)NC2CCCCC2C)n1 (stereo not given)	RXFP1 antag -61 (no result: FBPA coupling cs)
Cc1ccn2c(NCc3ccccc3)c(-c3cccs3)nc2c1	RXFP1 antag -77
CCOC(=O)N1CCN(C(=O)CCCCCn2c(=S)[nH]c3ccsc3c2=O)CC1	none
CS(=O)(=O)c1ccc(C(=O)OCC(=O)NC23CC4CC(CC(C4)C2)C3)cc1[N+](=O)[O-]	RXFP1 antag -65
CN(C)c1ccc2c(-c3ccccc3)c3ccc(=[N+](C)C)cc-3oc2c1	none (no result: gsp ag, RXFP1 agonist, RXFP1 antag, Giardia killer, gsp antag)
CC(C)Oc1cccc(C(=O)C2CCCN(Cc3cnc(N4CCOCC4)s3)C2)c1 (stereo not given)	RXFP1 antag -65
CC(C)OC(=O)c1cc(NC(=S)Nc2ccc([N+](=O)[O-])cc2)cc(C(=O)OC(C)C)c1	gsp antag inconclusive
C=C(C)C1CCC(C)C(OC(C)=O)C1 (stereo not given)	none (no result: gsp ag, RXFP1 agonist, RXFP1 antag, Giardia killer, gsp antag)
CCC(C(=O)NCCc1ccc(C)cc1)n1nc(C)c2c(C)n(-c3ccccc3)nc2c1=O (stereo not given)	gsp ag inconclusive, gsp antag 50µM
Cc1cc2c(cc1C)/C(=N/NC(=O)c1ccccn1)CCC2	RXFP1 antag -93
Cc1cc(O)c(Sc2ncn[nH]2)cc1NS(=O)(=O)c1ccc(Cl)cc1	none (no result: FBPA coupling cs)
COc1ccc2nc3ccccc3nc2c1NC(=O)c1ccc(Cl)cc1Cl	FBPA coupling cs -33
CC(C(=O)NCC1CCCCC1)N(C)Cc1ccc(Cl)cc1 (stereo not given)	RXFP1 antag -78
Cc1cc(O)c(C)c2sc(N)nc12	none (no result: gsp ag, RXFP1 agonist, RXFP1 antag, Giardia killer, gsp antag)
CC(=O)c1ccc2c(c1)C1C=CCC1C(C(=O)O)N2 (stereo not given)	none
CCC(Nc1ncnc2ccc(-c3c(C)noc3C)cc12)c1ccccc1 (stereo not given)	none (no result: gsp ag, RXFP1 agonist, RXFP1 antag, Giardia killer, gsp antag)
CCCC(=Nc1ccccc1)C1=C(O)C(C(=O)OC)C(C)(C)CC1=O (stereo not given)	none
Cc1ccc(-c2nnc(N3CCCCC3)c3ccccc23)cc1	gsp antag 35.5µM
Cc1noc(NS(=O)(=O)c2ccc(N/C=C/C(=O)c3ccncc3)cc2)c1C	gsp ag inconclusive, RXFP1 agonist inconclusive
CC[C@H](C)[C@H](N)C(=O)O	none (no result: gsp ag, RXFP1 agonist, FBPA coupling cs, Giardia killer, gsp antag)
O=C(CNc1cccc([N+](=O)[O-])c1)N/N=C/c1ccc([N+](=O)[O-])o1	Giardia killer -107
CCCCC(=Nc1ccc(N)cc1)C1=C(O)C(C(=O)OC)C(C)(C)CC1=O (stereo not given)	FBPA coupling cs -39.9, gsp antag inconclusive
CCNC(=S)Nc1cc(OCC)c(N2CCOCC2)cc1OCC	none
O=C(Nc1ccc(-c2nc3ccccc3s2)cc1)C1=COCCO1	Giardia killer inconclusive
CC(=O)N(Cc1ccc(F)cc1)C1=C(NCCc2ccccc2)C(=O)c2ccccc2C1=O	FBPA coupling cs -46.6

From PubChem BioAssay
